Assay outcomes from PubChem BioAssay.
KinaseGlo FLuc = Counterscreen for Luciferase (Kinase-Glo TM) Inhibition. Luciferin 4-monooxygenase (Photuris pensylvanica), Q27757. Kinase-Glo luciferase, ATP luminescence, 8 min. Potency, µM (series often up to 38.3 µM), without a hit: at the highest dose activity change, negative = inhibition, usual class: inhibitors. 0.28% of 200,000 active; note: % is set by controls: 0 for no effect and ±100 for the full control effect; nearly all actives have a fitted effect of over 60% in size
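Light output from Kinase-Glo luciferase with luciferin and 10 uM ATP in 50 mM imidazole pH 7.2, KCl, MgCl2, Tween 20, BSA; compound pin-delivered, 8-min ambient incubation, then luminescence read.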
SMN2 splice enh = qHTS Assay for Enhancers of SMN2 Splice Variant Expression; HEK293 SMN2-luciferase splicing reporter, luminescence, 30-36 h; Potency, µM (top dose mostly 46.1 µM), without a hit: at the top dose activity change, positive = activation, usual class: activators; 2.8% of 210,000 active; AID 1458, 2008; note: % of control where 0% means no effect; nearly all actives have a fitted effect of over 55% in size
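HEK293 cells carry an SMN2 […]–luciferase reporter in which exon 7 inclusion puts luciferase in frame. Cells were plated 10-12 h before compound addition, then incubated 30-36 h at 37C. ONE-Glo luminescence was read; sodium butyrate at 4.5 mM final served as control.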
ELG1 genotox = qHTS screen for small molecules that induce genotoxicity in human embryonic kidney (HEK293T) cells expressing luciferase-tagged ELG1 | HEK293T ELG1-luciferase reporter, luminescence, 16 h | Potency, µM (series often up to 46 µM), without a hit: at the highest dose activity change, positive = activation, actives largely listed as activators | 1.3% of 330,000 active | AID 504466, 2011; note: % of control where 0% means no effect; nearly all actives have a fitted effect of over 60% in size
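ELG1-luciferase HEK293T cells, 2,000/well; compound pinned in; 16 hr, 37 °C, 5% CO2; ONE-Glo, 30 min RT; luminescence on CCD imager.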
NPC1 prom act = qHTS Assay for NPC1 Promoter Activators | 2.4% of 320,000 active | Huh7 NPC1 promoter luciferase reporter, 24 h | Potency, µM (series often up to 9.22 µM), for inactives: at the top dose activation, usual class: activators; note: % of control where 0% means no effect; nearly all actives have a fitted effect of over 60% in size
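Compounds in DMSO were transferred onto Huh7 NPC1-luciferase reporter cells pre-incubated 2 h; after 24 h at 37 °C, Amplite reagent was dispensed and luminescence recorded 10 min later.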
Rab9 prom act = qHTS Assay for Rab9 Promoter Activators; AID 485297, 2010; 2.8% of 320,000 active; Huh7 Rab9 promoter-luciferase reporter, luminescence, 24 h; Potency, µM (doses to about 9.22 µM), for the others: at the highest dose activation, negative = inhibition, most hits filed as activators; note: % of control where 0% means no effect; nearly all actives have a fitted effect of over 60% in size
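Cell-based reporter: Huh7 stable for Rab9 promoter-driven luciferase, plated in reduced-serum medium with 10% FBS at 1500 cells/well, compound-treated 24 h at 37 °C, luminescence read after 10 min reagent.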
FLuc modulator = qHTS profiling assay for firefly luciferase inhibitor/activator using purifed enzyme and Km concentrations of substrates (counterscreen for miR-21 project); Luciferin 4-monooxygenase (Photinus pyralis), P08659; AID 588342, 2011; Potency, µM (highest dose often 57.5 µM), for the others: at the top dose activity change, negative = inhibition, hits mostly inhibitors; 6.9% of 360,000 active; purified FLuc, Km substrates, luminescence inhibition;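 note: plate controls were vehicle for no effect and reference inhibitor for full effect; nearly all actives have a fitted effect of over 55% in size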
Target sequence (P08659 whole entry, looked up): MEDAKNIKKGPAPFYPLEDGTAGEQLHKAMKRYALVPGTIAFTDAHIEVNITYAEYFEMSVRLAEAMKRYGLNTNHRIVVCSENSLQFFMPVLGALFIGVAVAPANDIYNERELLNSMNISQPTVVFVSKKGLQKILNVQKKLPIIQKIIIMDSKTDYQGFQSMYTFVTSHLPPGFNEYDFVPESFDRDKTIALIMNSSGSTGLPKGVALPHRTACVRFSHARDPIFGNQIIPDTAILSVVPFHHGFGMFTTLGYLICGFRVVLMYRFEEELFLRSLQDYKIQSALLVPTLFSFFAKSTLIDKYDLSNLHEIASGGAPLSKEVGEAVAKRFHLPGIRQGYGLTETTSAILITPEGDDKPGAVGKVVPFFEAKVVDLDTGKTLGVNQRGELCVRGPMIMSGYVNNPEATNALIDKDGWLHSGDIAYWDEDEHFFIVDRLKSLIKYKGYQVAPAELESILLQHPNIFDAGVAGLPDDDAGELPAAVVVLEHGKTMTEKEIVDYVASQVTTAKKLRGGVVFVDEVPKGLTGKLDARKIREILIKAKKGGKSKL
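Purified P. pyralis luciferase (10nM final) with 10uM D-luciferin and 10uM ATP (Km levels) in 50mM Tris acetate pH 7.5, 10mM Mg acetate, 0.01% Tween-20, 0.05% BSA; qHTS 6-point titration, ~60 µM downward; luminescence read.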
An asterisk follows results filed as active; ? = inconclusive; nt = no result given; [ ] = remark or other dose. An excerpt weighted towards active compounds, which were near 7.5% of everything screened. Calls come from the whole dose curve; as a rule, active = well fitted curve in the direction sought with a large enough effect; inconclusive = small, poorly fitted or top-dose-only effect, or another doubt; inactive = no such curve, though single readings can be large; an effect the other way counts as inactive or inconclusive. Potency is the fitted concentration of half-maximal effect.

SMILES	KinaseGlo FLuc	SMN2 splice enh	ELG1 genotox	NPC1 prom act	Rab9 prom act	FLuc modulator
CC[n+]1cccc(-c2nc3ccccc3s2)c1	1%	-20%	4%	1%	-1%	27µM*
O=C(COc1ccc(Cl)cc1[N+](=O)[O-])NC1CCCCC1	1%	11µM*	?	?	1.4µM*	11µM*
C=CCOc1ccc(/C=C2\SC(N)=NC2=O)cc1OC	nt	nt	?	-2%	-11%	11µM*
CCOc1ccc(CC(=O)Nc2sc(Cc3ccccc3)c(C)c2C(N)=O)cc1OCC	2%	-2%	-2%	-1%	-1%	-6%
CCCN(C(=O)CCNC(=O)Cn1cnc2ccccc2c1=O)c1cccc(Cl)c1	nt	nt	-3%	1%	-7%	-1%
O=C(CSc1nnc(SCc2ccccc2)s1)N/N=C/c1ccc(Cl)cc1Cl	-1%	7%	5%	1%	-3%	0%
CCOc1ccc2ccc(OCC)c(/C=N/n3cnnc3)c2c1	nt	nt	8%	-3%	11%	1%
COc1ccc(/C=C2/SC(=S)N(CC(=O)O)C2=O)cc1OCc1ccc(Cl)cc1	nt	nt	17%	-5%	23%	19µM*
Nc1c(-c2ccc(Cl)cc2)cnc2c(-c3ccc(F)cc3)cnn12	nt	nt	7.3µM*	0.56µM*	0.5µM*	1.5µM*
CCOc1ccc(NC(=O)c2cccc3ccccc23)cc1	nt	nt	4%	-11%	14%	-17%
Cc1ccc2nc(-c3ccc(C)s3)c(Nc3ccc4c(c3)OCCO4)n2c1	nt	13µM*	nt	nt	nt	?
Clc1ccc(Nc2ccc(-n3ccnc3)nn2)cc1Cl	-5%	-2%	-1%	1%	4%	27µM*
O=C(O)c1ccc2c(c1)C(=O)N(c1cccc(-c3nc4ccccc4s3)c1)C2=O	0%	nt	6%	1%	-7%	2.4µM*
S=C(c1ccc(-c2cccc(Cl)c2)o1)N1CCCCC1	0%	11µM*	?	3.5µM*	2.5µM*	2.7µM*
Cc1ccc(C(=O)Nc2cccc(C(=O)NCc3ccccc3)c2)cc1	-3%	-14%	-8%	13%	10%	8.5µM*
CCCCN(C)C(=O)C1CCCN(S(=O)(=O)c2ccc3c(c2)CC(C)N3C(=O)C2CC2)C1 (stereo unspecified)	nt	nt	-2%[9.26 µM]	-3%	0%	1%
COc1ccc(-c2nnc(SC)o2)c(OC)c1	2%	27%	?	13%	23%	?
COc1ccc(N=Nc2nc3cc(Br)c(Br)cc3n2C)c(OC)c1	-20%	17%	-19%	0%	0%	5.4µM*
CC(=O)N1c2ccccc2CC1C(=O)N1CCN(c2ccccc2)CC1 (stereo unspecified)	nt	nt	nt	nt	nt	3%
O=C(OCC(=O)N1CCC(Cc2ccccc2)CC1)c1ccccc1	-5%	-6%	6%	-14%	?	12µM*
COc1ccccc1OC(=O)c1cc2ccccc2oc1=O	nt	nt	7%	-2%	-2%	-18%
COc1ccc(/C=N/N2CCN(C)CC2)cc1O	3%	5%	-5%	1%	-3%	0%
O=C(NCc1ccccn1)C(=O)Nc1ccccc1	-2%	18µM*	?	?	?	?
COc1cccc(NC(=O)c2csc3c2CCCCC3)c1	nt	13µM*	nt	nt	nt	11µM*
COc1ccccc1-c1cc(C(=O)Nc2c(C)nn(Cc3ccc(Cl)cc3)c2C)no1	nt	-1%	nt	nt	nt	-6%
SMILES	KinaseGlo FLuc	SMN2 splice enh	ELG1 genotox	NPC1 prom act	Rab9 prom act	FLuc modulator
CCn1c(C)nc2c(C)[n+](CC(=O)c3ccc(Br)cc3)ccc21	-1%	7%	1.8µM*	1.1µM*	1µM*	?
CC(=C/c1ccc(C(C)C)cc1)/C=N/NC(=O)CSc1ccccn1	-2%	3%[1.84 µM]	?	?	2.8µM*	?
CCOC(=O)c1sc(NC(=S)NC(=O)CC(C)C)cc1C	-6%	-11%	4%	23%	?	19µM*
COc1ccc(NC(=O)c2cccn(CC=C(C)C)c2=O)cc1	2%	2%	6%	?	1.6µM*	17µM*
Cc1ccccc1C(=O)Nc1nnc(SCc2cc(=O)n3ccccc3n2)s1	nt	nt	nt	nt	nt	-13%
C=CCn1cccc(/C=C/C(=O)c2ccc(C(C)(C)C)cc2)c1=S	-2%	-104%	-19%	-1%	-8%	13µM*
Cc1cc(C)n(-c2ccc(C(=O)NC3=NCCS3)cc2)n1	-3%	?	?	?	3.2µM*	15µM*
CN(CC(=O)Nc1ccccc1C(F)(F)F)C(=O)CN1C(=O)C2CCCCC2C1=O (stereo unspecified)	nt	nt	1%	0%	-5%	3%
Cc1c(C(=O)N2CCN(C(=O)c3ccccc3)CC2)oc2ccc(F)cc12	nt	nt	-1%	-6%	2%	5%
Cn1c(SCc2ccc(F)cc2)nc2ccc(C(=O)NCc3ccc(F)cc3)cc21	nt	-5%	nt	nt	nt	2%
CCOc1ccc(Oc2ccc(NC(=O)CSc3nncn3C)cc2)cc1	nt	nt	-1%	1%	14%	-14%
COC(=O)c1cc(-c2ccc(OC)c(OC)c2)on1	nt	nt	1%	-2%	1%	-11%
O=C(/C=C/c1ccco1)c1ccccc1O	-11%	nt	?	-4%	-4%	11µM*
CCC(C)Sc1ccc(-c2nc3ccc(C)cn3c2NCc2ccccc2)cc1OC (stereo unspecified)	nt	nt	-7%	-7%	-3%	15µM*
COCCCNc1nc2ccccc2nc1NS(=O)(=O)c1cc(Cl)ccc1Cl	nt	nt	-4%	-4%	-1%[1.84 µM]	3%
CCN(CC)C(=O)N1c2ccccc2C=Cc2ccccc21	0%	4µM*	-10%	-4%	5%	1%
O=C(OCc1nnc(-c2ccccc2)o1)c1cc(=O)c2ccccc2o1	7%	6%	8%	3%	5%	?
CCCN1CC(CSC)C[C@H]2c3cccc4[nH]cc(c34)C[C@H]21 (stereo partly specified)	-9%	-28%	nt	nt	nt	nt
CCn1cc(S(=O)(=O)Nc2ccc3c(c2)OCCO3)cn1	-1%	nt	?	3%	-9%	17µM*
CC(=O)O[C@@H]1C(=O)[C@@]2(C)[C@H](O)C[C@H]3OC[C@]3(OC(C)=O)[C@@H]2[C@H](OC(=O)c2ccccc2)[C@@]2(O)C[C@H](OC(=O)[C@@H](O)[C@@H](NC(=O)c3ccccc3)c3ccccc3)C(C)=C1C2(C)C (stereo in doubt)	-2%[17.1 µM]	3%[20.6 µM]	nt	nt	nt	nt
Cn1c(-c2ccc(Br)o2)nc2ccccc21	10µM*	13µM*	?	1.4µM*	1.4µM*	2.4µM*
COc1cc(C(=O)OCC(=O)N2CCNC2=O)cc(Cl)c1OC	nt	nt	5%	-2%	-5%	0%
COc1cccc(-c2nc3ccc(O)cc3c(=O)o2)c1	4%	-10%	1%	-3%	2%	4.8µM*
COc1ccc(C(=O)COC(=O)c2cc(=O)c3ccccc3o2)cc1	nt	nt	0%	nt	nt	nt
COc1ccc2nc(NC(=O)c3cc(=O)c4ccccc4o3)sc2c1	nt	21%	nt	nt	nt	1.7µM*
